# High-throughput results (PubChem)
# PAX8 inh HTS: lowers PAX8-driven luciferase in RMG-I cells; AID 652154; RMG-I TPO-luciferase reporter, SteadyGlo, 24 h; 360,000 compounds, 1.2% hits; inhibition, % at 12.6 µM;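 active means mean replicate inhibition at least 60% with every replicate also reaching 60%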;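 further: luciferase light reporting Pax8 driven TPO promoter activity; plate controls were median of neutral control wells for no effect and mitoxantrone controls for full effect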
# Shn3 inh set2: Schnurri-3 reporter inhibition in Clone20 osteoblasts; Clone20 osteoblast Shn3 3'UTR firefly luciferase, 24 h; inhibition, % at 12.5 µM; 360,000 compounds, 0.52% hits;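 active means mean inhibition of at least 75% with every replicate also reaching 75%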;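 further: 0% = median of neutral control wells and 100% = pilot-screen positive control compound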
# CSC inhib: blocks cancer stem cells; inhibition, % at 7.5 µM; AID 2717; 300,000 compounds, 1.1% hits; cancer stem cell-like cells viability, luminescence; in the data active means inhibition above about 75%; tested in HMLE shEcad cells
# Beta apoptosis: beta cell apoptosis inhibition; INS-1E cytokine-induced death, ATP luminescence, 48 h; percent of positive-control rescue, neutral wells zero; protection from apoptosis, % (test concentration not listed); 300,000 compounds, 0.8% hits; AID 435005;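 active means Every replicate reaches about 75%, or at least half do and their mean reaches it too, limit read from the data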;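 further: 0% = cytokine-treated negative control wells and 100% = positive control rescue; higher means more ATP so stronger rescue from cytokine killing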
# Gli-Sufu antag: Gli-Sufu pathway antagonism; Sufu-KO-LIGHT fibroblasts, Gli luciferase reporter luminescence; inhibition, % at 5 µM; 340,000 compounds, 0.74% hits; AID 588413;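 active means inhibition above about 55%, limit read from the data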;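 further: 0% = DMSO-treated cells and 100% = wells with medium but no cells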
# Mdm2-MdmX inh: inhibitors of human Mdm2/MdmX interaction | O15151+Q00987 | SaOS-2 split-luciferase Mdm2/MdmX complementation, luminescence | inhibition, % at 8 µM | 330,000 compounds, 3% hits | AID 485346;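 active means inhibition of at least 50% at 8 µM in the primary screen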
# Active calls of the source: *; nt = not tested or not shown; ! = not confirmed by another sample. Hits are enriched below; roughly 4% of the tested compounds scored in any of these assays.
SMILES,PAX8 inh HTS,Shn3 inh set2,CSC inhib,Beta apoptosis,Gli-Sufu antag,Mdm2-MdmX inh
Cc1noc(C)c1S(=O)(=O)Nc1ccc2c(c1)CC(=O)N([C@H](C)CO)C[C@@H](C)[C@@H](CN(C)Cc1ccc3c(c1)OCO3)O2,-27.3,nt,nt,nt,nt,nt
Cc1cc(C(=O)Nc2ccc3c(c2)C(=O)N(C)[C@@H]2CC[C@H](CC(=O)NCc4ccc(-c5ccccc5)cc4)O[C@H]2CO3)no1,80.3*,nt,nt,nt,nt,nt
Cc1ccc(Cl)cc1NC(=O)c1ccc(Cn2cc(Cl)cn2)cc1,-15.7,42.8,100.2*,3.2,nt,24.7
COc1cc(CN2CCN(c3cccc(Cl)c3)CC2)cc(OC)c1OC,nt,9.8,92.9*,2.1,-2.8,43.4
CCN(CC(=O)Nc1c(F)cccc1F)C(=O)c1cc(S(=O)(=O)N2CCOCC2)ccc1N1CCCC1,72.4*,5.1,nt,17.5,8.5,-41.8
CCOC(=O)c1cnc(-n2nc(C)cc2C)nc1NC(C)c1ccccc1 (stereo not drawn),16.7,50.2,nt,88.3*,20.9,23.0
CN1C(=O)c2cc(NC(=O)c3cccs3)ccc2OC[C@H]2O[C@@H](CC(=O)N3CCCCC3)CC[C@@H]21,-4.2,nt,nt,nt,nt,nt
C[C@H]1CN([C@@H](C)CO)C(=O)c2cc(C3=CCCCC3)cnc2O[C@H]1CN(C)C(=O)c1ccccn1,-24.6,nt,nt,nt,nt,nt
C[C@@H]1CCCCO[C@@H](CN(C)C(=O)Nc2ccc3c(c2)OCO3)[C@H](C)CN([C@@H](C)CO)C(=O)c2cc(NC(=O)Nc3ccc4c(c3)OCO4)ccc2O1,-20.2,nt,nt,nt,nt,nt
CCCCCCSc1cc(-c2nc3cnccn3c2NCCCC)ccc1OC,nt,10.3,104.8*,-5.7,-10.1,7.2
Cc1ccc(S(=O)(=O)N(C)C[C@@H]2Oc3ccc(NC(=O)NC4CCCCC4)cc3C(=O)N([C@H](C)CO)C[C@@H]2C)cc1,16.5,nt,nt,nt,nt,nt
CCC(C)C1=CC(=Nc2c(C)n(C)n(-c3ccccc3)c2=O)C=C(C(C)CC)C1=O (stereo not drawn),-0.2,8.5,6.3,-2.3,-2.3,5.9
Cc1ccc(O)c(CN(C)Cc2cc(C)ccc2O)c1,nt,-28.5,nt,nt,-0.2,nt
COc1ccc(CN(C)C[C@@H]2OCCCC[C@H](C)Oc3ccc(NC(=O)CCCN(C)C)cc3C(=O)N([C@H](C)CO)C[C@@H]2C)cc1,-5.0,nt,nt,nt,nt,nt
CC(C)(C)c1ccc(-c2noc(CCC(=O)NCC3CCCO3)n2)cc1 (stereo not drawn),nt,59.3,2.7,-3.3,73.1*,-70.0
Cc1ccc2ccc(C(Nc3ccccn3)c3ccccc3)c(O)c2n1 (stereo not drawn),45.0,6.8,nt,nt,5.5,42.7
COc1ccc(S(=O)(=O)Nc2ccc3c(c2)C(=O)N([C@@H](C)CO)C[C@@H](C)[C@@H](CN(C)CC2CCCCC2)OCCCC[C@H](C)O3)cc1,26.4,nt,nt,nt,nt,nt
CCN(CC)c1ccc(C(=C2C=CC(=[N+](CC)CC)C=C2)c2ccc(N(CC)CC)cc2)cc1,112.8*,89.0*,nt,nt,87.2*,nt
N#Cc1c(N2CCCC2)nc(N)c2c(N)nc(N3CCCC3)cc12,nt,4.9,nt,79.6*,-42.4,21.9
Cc1cc(C)c2nc(N3CCCC(C(=O)N4CCN(c5ncccn5)CC4)C3)sc2c1 (stereo not drawn),-19.0,-10.5,75.4*,13.2,-0.7,27.7
O=C(CSc1nnc(CN2CCCC2)n1-c1ccccc1)c1ccc2c(c1)OCO2,nt,12.6,42.8,-5.7,10.2,10.5
CCCOC(=O)/C(C(N)=NCc1ccccc1)=C(\O)OCCC,11.3,12.7,45.5,109.4*,7.6,1.8
COc1ccc(-c2cc([C@H]3[C@@H]4C=CCC[C@@]4(C)C(=O)N3Cc3ccccc3)ccc2F)cc1OC,1.1,-7.9,91.1*,3.3,0.2,43.2
CN(c1ccccc1)S(=O)(=O)c1ccc(Cl)nc1,2.6,17.2,6.1,-2.2,3.5,14.5
CCCc1ccc(-c2cc(NC(=O)CSc3n[nH]c(N)n3)n(-c3ccccc3)n2)cc1,nt,-30.2,91.3*,-6.3,-43.1,-22.2
SMILES,PAX8 inh HTS,Shn3 inh set2,CSC inhib,Beta apoptosis,Gli-Sufu antag,Mdm2-MdmX inh
C[C@@H]1CCCCO[C@@H](CN(C)C(=O)Nc2ccccc2)[C@H](C)CN([C@H](C)CO)C(=O)c2cc(NC(=O)c3ccccc3)ccc2O1,17.5,nt,nt,nt,nt,nt
COc1ccc(S(=O)(=O)NCc2ccccn2)cc1NC(=O)c1ccc(Cl)cc1,29.0,15.9,-7.5,nt,0.6,40.4
Cn1c(CCN2CCCC2)nc2cc(NS(=O)(=O)c3ccc(F)cc3)ccc21,84.3*,1.7,nt,nt,nt,nt
C[C@H](CO)N1C[C@H](C)[C@H](CN(C)S(=O)(=O)c2ccc(F)cc2)Oc2ccc(NC(=O)NC3CCCCC3)cc2CC1=O,33.5,nt,nt,nt,nt,nt
O=C(CN1CCCC1)Nc1ccccc1Sc1ccccc1,10.6,-6.8,-11.5,-7.1,12.9,11.6
CCc1ccc(S(=O)(=O)Nc2ccc(-c3ccc4nnc(C)n4n3)cc2)s1,4.6,17.3,-0.8,-0.2,6.9,13.6
C[C@H]1CN([C@@H](C)CO)C(=O)c2cc(NS(=O)(=O)c3cn(C)cn3)ccc2O[C@H]1CN(C)Cc1ccccc1,-12.0,nt,nt,nt,nt,nt
COc1ccc(NC(=O)Nc2ccc3c(c2)C(=O)N([C@H](C)CO)C[C@H](C)[C@@H](CN(C)Cc2ccc(Cl)c(Cl)c2)OCCCC[C@@H](C)O3)cc1,74.3*!,27.8,nt,nt,nt,nt
Cc1ccc(CCNC(=O)CCS(=O)(=O)Cc2ccc(C)cc2)cc1,-12.7,-9.7,3.6,2.8,-17.1,-3.3
COc1ccc(CNCC(O)(c2ccccc2)c2ccc(F)cc2)cc1OC (stereo not drawn),-1.7,54.7,-1.7,17.5,17.4,-27.3
Clc1ccc2c(N/N=C/c3ccc(Br)cc3)ccnc2c1,-0.6,-8.3,97.8*,53.6,31.3,nt
CCc1cnc(N2[C@@H](C#N)[C@@H](c3ccc(C#CC(C)C)cc3)[C@@H]2CO)s1,113.2*,nt,nt,nt,nt,nt
COc1ccc(C(=O)OCC(=O)Nc2ncc([N+](=O)[O-])s2)cc1OC,-9.9,86.3*,4.8,-10.7,1.6,-1.3
Cc1ccc(-c2noc(CCC(=O)NCC3CCCO3)n2)cc1 (stereo not drawn),nt,-16.5,-5.2,-4.7,nt,9.1
COc1cccc(CC(=O)Nc2nc3c(s2)C(=O)CC(C)(C)C3)c1,98.5*,-2.3,15.4,1.2,1.9,-6.2
Cc1nc2ccc(CN(C)c3ccc(C(=O)N[C@@H](CCC(=O)O)C(=O)O)s3)cc2c(=O)[nH]1,nt,nt,75.3*,-1.6,nt,nt
